These results are taken from PubChem BioAssay AID743427 (Vanderbilt Specialized Chemistry Center, 2014).

The target of the experiment is Metabotropic glutamate receptor 8 (Rattus norvegicus) (UniProt P70579). Description: mGlu8 positive allosteric modulation fold shift – cell-based, rat receptor, Ga15, calcium, 10 µM, mechanism study for mGlu8/mGlu7 PAM project, SAR follow-up (AID 743427). Particulars: rat mGlu8/Ga15, Fluo-4 calcium, glutamate CRC; glutamate CRC left shift; at 10 µM; stronger effect = higher value.

Consider `COC(=O)c1ccc(-n2c(C)cc(C(=O)CSc3ccc(NC(C)=O)cc3)c2C)cc1`, for which the fold shift was found to be 4.77.
